# Screening results from PubChem BioAssay.
# Most compounds without a hit are left out; they make up all but 11% or so of the library.
# ALDH1A1 block = inhibitors of human aldehyde dehydrogenase 1A1 | hit rate 7.3% among 220,000 | AID 1030 | Potency, µM (titrated, usually from 75.3 µM), actives largely listed as inhibitors | Purified ALDH1A1, NADH fluorescence, propionaldehyde substrate; active = well fitted inhibition curve with a large enough effect, not every such curve was filed as active; inconclusive = small, poorly fitted or top-dose-only effect, or another doubt; inactive = no such curve, though single readings can be large or run the other way
# PNC assembly inh = perinucleolar compartment assembly inhibition | PC3M PTB-GFP, PNC prevalence imaging, 16 h; stronger effect = lower value | activity change (PNC), negative = inhibition, % at 10 µM | hit rate 3.1% among 140,000 | AID 2417;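 active = readout at or below -70, meaning at least 70% loss of cells showing the perinucleolar compartment, a nuclear body marking cancer cells; inconclusive = readout between -30 and a set limit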
#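 Read-out is percentage of cells bearing a perinucleolar compartment, from automated 20x imaging of fixed, Hoechst-stained PC3M PTB-GFP cells. Cells were seeded 4 h, then exposed 16 h to compound (23 nl of library stock) in duplicate plates.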
# HttQ103 aggreg = reduces HttQ103-GFP aggregates in PC12 cells | PC12 HttQ103-GFP aggregates, Acumen cytometry, 40 h | Potency, µM (doses to about 46.1 µM), actives largely listed as inhibitors | hit rate 1.1% among 220,000; note: nearly all actives have a fitted effect of over 60% in size
#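 Using laser scanning cytometry, GFP-positive aggregates were counted after lysis of PC12 cells induced with 100 nM tebufenozide to express HTT exon 1 Q103–GFP. Compounds were tested in titration.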
# CBFb-RUNX1 inh = CBF-beta/RUNX1 interaction disruption | AlphaScreen CBFb-His/RUNX1-biotin binding, biochemical | Potency, µM (series often up to 59.8 µM), usual class: inhibitors | Q01196+Q13951 | 230,000 tested, under 10 active | AID 1477
# Target sequence (Q01196 whole entry, looked up): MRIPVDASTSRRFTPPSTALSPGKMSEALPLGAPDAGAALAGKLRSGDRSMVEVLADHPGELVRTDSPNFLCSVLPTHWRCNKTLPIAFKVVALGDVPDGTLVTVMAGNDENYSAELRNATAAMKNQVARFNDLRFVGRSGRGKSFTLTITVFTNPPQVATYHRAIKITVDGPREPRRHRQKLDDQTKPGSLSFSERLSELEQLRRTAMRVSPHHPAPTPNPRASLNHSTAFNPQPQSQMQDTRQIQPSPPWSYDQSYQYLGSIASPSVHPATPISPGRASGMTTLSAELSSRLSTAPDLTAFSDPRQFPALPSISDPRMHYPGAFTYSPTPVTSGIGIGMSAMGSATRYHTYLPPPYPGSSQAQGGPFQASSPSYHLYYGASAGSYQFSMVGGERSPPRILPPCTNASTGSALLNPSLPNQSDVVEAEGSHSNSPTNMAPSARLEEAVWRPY
# Target sequence (Q13951 whole entry, looked up): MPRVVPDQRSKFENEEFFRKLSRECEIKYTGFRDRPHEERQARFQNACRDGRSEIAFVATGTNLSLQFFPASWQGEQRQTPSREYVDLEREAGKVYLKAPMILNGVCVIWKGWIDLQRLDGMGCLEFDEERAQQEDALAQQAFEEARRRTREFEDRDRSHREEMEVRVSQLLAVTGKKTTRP
#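 Inhibition was taken as any reduction in AlphaScreen signal from the CBF-beta–RUNX1 pair (His and biotin tags, 30 nM each), measured after compound (15 min) and bead (90 min) incubations at room temperature.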
# HPGD block = HPGD (human) dehydrogenase inhibition | P15428 | purified HPGD, NADH fluorescence kinetic, PGE2 substrate | Potency, µM, usual class: inhibitors | hit rate 4.3% among 150,000 | AID 894; active = well fitted inhibition curve with a large enough effect, not every such curve was filed as active; inconclusive = small, poorly fitted or top-dose-only effect, or another doubt; inactive = no such curve, though single readings can be large or run the other way
#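 20 nM HPGD preincubated 15 min at room temperature with compound in 50 mM Tris-HCl pH 8, 0.01% Tween 20. Started with 1 mM NAD+ and 30 uM prostaglandin E2; NADH fluorescence (360/450 nm) read 5 times over 30-s intervals, last minus first.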
# HTT ATP protect = protects HTT-Q103 PC12 cells, measured by ATP. PC12 HTT-Q103 induced, cytoprotection, ATP luminescence, 40 h. Potency, µM (highest dose often 56.4 µM), actives largely listed as activators. hit rate 0.14% among 230,000. AID 1471; note: nearly all actives have a fitted effect of over 45% in size
#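 PC12 cells stably carrying ecdysone-inducible Htt exon 1 (Q103)–GFP were induced with 100 nM tebufenozide (final) alongside library compounds in a dose series. Cytoprotection was scored as retained ATP by ATPlite luminescence.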
# Numbers stand for hits; . = inactive; ? = inconclusive; / = not tested or not shown; [ ] = dose if it differs, or a comment. Unless noted, calls come from the whole dose curve; as a rule, active = well fitted curve in the direction sought with a large enough effect; inconclusive = small, poorly fitted or top-dose-only effect, or another doubt; inactive = no such curve, though single readings can be large; an effect the other way counts as inactive or inconclusive.
SMILES,ALDH1A1 block,PNC assembly inh,HttQ103 aggreg,CBFb-RUNX1 inh,HPGD block,HTT ATP protect
Fc1ccc(Nc2ccnc(-c3ccccc3C(F)(F)F)n2)cc1,.,/,/,/,/,.
N#CC1=C(S)N(c2ccccc2)C(c2cccs2)NC1=O (configuration not stated),20µM,.,.,.,32µM,.[10 µM]
Cc1cc(N)n(-c2ccc(S(=O)(=O)c3ccc(C(C)C)cc3)cc2)n1,35.5µM,/,.,.,/,.[10 µM]
COc1ccc(Cc2nnc(N/N=C/c3ccc(O)cc3)[nH]c2=O)cc1OC,.,?,1.12µM,/,.,.[10 µM]
Cc1cccn2c(=O)c(-c3nnn[nH]3)cnc12,/,/,.,/,/,.
CCc1cc(SC#N)cc(C)c1N,?,/,?,.,/,.[10 µM]
CCC(C)NS(=O)(=O)c1ccc(S(=O)(=O)Nc2cc3c(cc2C(C)=O)OCO3)cc1 (configuration not stated),?,.,13µM,.,.,?
Cc1cccc(C)c1OC[C@@H](N)C(C)C,/,/,/,/,/,.[1.9 µM]
CCN(CC)CCCNC(=O)CN1C(=O)CSc2ccc(S(=O)(=O)N3CCOCC3)cc21,.,-113.4,.,.,.,/
Cc1ccco1,.,/,/,.,.,.
COCc1n[nH]c(=S)n1-c1ccccc1,.,.,.,.,.,.
COc1cccc(-c2noc(Cn3nc(C)c([N+](=O)[O-])c3C)n2)c1,.,.,.,.,25µM,.
COc1cccc(-c2ccc(SCC(=O)N3CCc4ccccc43)nn2)c1,20µM,.,.,.,.,.[10 µM]
O=S(=O)(c1ccccc1)c1nc(-c2ccccc2)oc1NCc1cccnc1,25µM,?,.[9.22 µM],.,.,.[10 µM]
S=C(NC12CC3CC(CC(C3)C1)C2)N1CCCC1,.,.,.,.,.,.[0.074 µM]
COCCn1c(SCC(=O)N2CCCCC2)nc2ccccc2c1=O,10µM,.,.,.,.,.
O=C1c2ccccc2C(=O)N1Cc1ccc2c(c1)OCO2,.,.,.,.,.,.[0.074 µM]
Oc1ccc(Cl)cc1-c1cc(-c2cccc(Br)c2)n[nH]1,.,.,?,.,3.16µM,.[10 µM]
O=C(N/N=C/c1cc(Cl)ccc1O)C(=O)Nc1ccccc1OC(F)(F)C(F)F,.,-90,?,.,.,/
Cc1ccc(-n2nc(C)c3c2OC(N)=C(C#N)C3c2ccco2)cc1 (configuration not stated),1.58µM,.,.,.,?,.
COCCSc1ccccc1C(=O)NCc1cccnc1,.,/,.[9.22 µM],.,/,.[10 µM]
COc1cccc(NC(=O)CSc2nnc(-c3ccoc3C)n2-c2ccccc2)c1,?,-86.9,.,.,.,.
CN1CCC(CNC(=O)c2ccc(Cc3nc4ccccc4[nH]3)cc2)CC1,.,/,/,/,.,/
Cc1ccc(C(C#N)c2ccc(C(=O)c3ccc(F)cc3)cc2)cc1 (configuration not stated),?,.,.[9.22 µM],.,.,.
O=C(CCCCn1c(=S)[nH]c2ccsc2c1=O)NCc1ccco1,.,.,.,.,14µM,.
CCC(C)(C)n1nnnc1C(c1cc2cc(C)ccc2[nH]c1=O)N1CCCc2ccccc21 (configuration not stated),.,.,.,.,.,.
CCc1nnc(NC(=O)CSc2nc3cccnc3n2C2CCCCC2)s1,.,.,.,.,.,.[10 µM]
O=C(COC(=O)c1ccc([N+](=O)[O-])s1)Nc1ccccc1,?,?,.,.,.,.[10 µM]
O=C(CN1CCCCCCC1)N/N=C/c1ccccc1F,?,?,.,.,31.6µM,.[10 µM]
COc1ccc(-n2nnnc2SCC(=O)c2ccc(O)c(O)c2)cc1,.,.,.,.,25µM,.[10 µM]
